# According to PubChem BioAssay AID1159580 (chemical genetic matrix, 2015):
# In all, about 5,500 compounds went through this assay and about 2,000 (36%) were called active. About 18% were inconclusive and are not listed. Some of the results follow. Unmarked numbers belong to inactive results. Rule as the data show it: active = normalized growth mostly below about 0.91 (no sharp cut-off); inconclusive = no clear call, values can overlap the other calls; inactive = mostly above about 0.92.
# Assay: chemical genetic growth profiling, strain panel (AID 1159580);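 also: tested at 20 µM; growth read once vehicle control cultures reached saturation at 30 °C; 1 = growth at the plate median or of vehicle wells; lower values mean less growth of the strain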
# Conditions: growth OD
structure (smiles),measurement,setting,value
CC(=O)/C=C\[C@@H]1[C@@]2(C)CCCC(C)(C)C2CC[C@@]1(C)O (some centres not stated),normalized growth,"S. cerevisiae deletion strains, locus YJR075W, strain HOC1, hits give low values",0.982
same,normalized growth,"S. cerevisiae deletion strains, locus YKL009W, strain mrt4, hits give low values",0.97
same,normalized growth,"S. cerevisiae deletion strains, locus YKL068W, hits give low values",0.984
same,normalized growth,"S. cerevisiae deletion strains, locus YKL085W, strain MDH1 (second series), hits give low values",0.977
same,normalized growth,"S. cerevisiae deletion strains, locus YKL085W, strain MDH1, hits give low values",0.977
same,normalized growth,"S. cerevisiae deletion strains, locus YKL160W, strain elf1, hits give low values",0.963
same,normalized growth,"S. cerevisiae deletion strains, locus YKL190W, strain CNB1, hits give low values",0.964
same,normalized growth,"S. cerevisiae deletion strains, locus YKR001C, strain vps1, hits give low values",0.975
same,normalized growth,"S. cerevisiae deletion strains, locus YKR026C, strain gcn3, hits give low values",0.979
same,normalized growth,"S. cerevisiae deletion strains, locus YKR091W, strain srl3, hits give low values",0.975
same,normalized growth,"S. cerevisiae deletion strains, locus YLL001W, strain dnm1, hits give low values",1.01
same,normalized growth,"S. cerevisiae deletion strains, locus YLL026W, hits give low values",0.991
same,normalized growth,"S. cerevisiae deletion strains, locus YLL041C, strain sdh2, hits give low values",0.968
same,normalized growth,"S. cerevisiae deletion strains, locus YLR027C, strain aat2, hits give low values",0.982
same,normalized growth,"S. cerevisiae deletion strains, locus YLR039C, strain RIC1, hits give low values",0.846
same,normalized growth,"S. cerevisiae deletion strains, locus YLR058C, strain SHM2, hits give low values",0.958
same,normalized growth,"S. cerevisiae deletion strains, locus YLR102C, strain apc9, hits give low values",0.973
same,normalized growth,"S. cerevisiae deletion strains, locus YLR113W, strain HOG1, hits give low values",0.951
same,normalized growth,"S. cerevisiae deletion strains, locus YLR221C, strain rsa3, hits give low values",1.01
same,normalized growth,"S. cerevisiae deletion strains, locus YLR258W, strain gsy2, hits give low values",0.981
same,normalized growth,"S. cerevisiae deletion strains, locus YLR262C, strain YPT6 (second series), hits give low values",0.939
same,normalized growth,"S. cerevisiae deletion strains, locus YLR262C, strain YPT6, hits give low values",0.843
same,normalized growth,"S. cerevisiae deletion strains, locus YLR268W, strain sec22, hits give low values",0.923
same,normalized growth,"S. cerevisiae deletion strains, locus YLR320W, strain mms22, hits give low values",1.01
same,normalized growth,"S. cerevisiae deletion strains, locus YLR330W, strain CHS5, hits give low values",0.974
same,normalized growth,"S. cerevisiae deletion strains, locus YLR342W, strain FKS1 (second series), hits give low values",0.957
same,normalized growth,"S. cerevisiae deletion strains, locus YLR342W, strain FKS1, hits give low values",0.968
same,normalized growth,"S. cerevisiae deletion strains, locus YLR357W, strain rsc2, hits give low values",0.998
same,normalized growth,"S. cerevisiae deletion strains, locus YLR370C, strain arc18, hits give low values",0.964
same,normalized growth,"S. cerevisiae deletion strains, locus YLR371W, strain rom2, hits give low values",1
same,normalized growth,"S. cerevisiae deletion strains, locus YLR384C, strain iki3, hits give low values",0.973
same,normalized growth,"S. cerevisiae deletion strains, locus YLR418C, strain cdc73, hits give low values",0.838 (active)
same,normalized growth,"S. cerevisiae deletion strains, locus YML016C, strain PPZ1, hits give low values",0.964
same,normalized growth,"S. cerevisiae deletion strains, locus YML032C, strain rad52, hits give low values",1.02
same,normalized growth,"S. cerevisiae deletion strains, locus YML120C, strain ndi1, hits give low values",0.971
same,normalized growth,"S. cerevisiae deletion strains, locus YML124C, strain tub3, hits give low values",0.979
same,normalized growth,"S. cerevisiae deletion strains, locus YMR058W, strain fet3, hits give low values",0.968
same,normalized growth,"S. cerevisiae deletion strains, locus YMR078C, strain ctf18, hits give low values",0.975
same,normalized growth,"S. cerevisiae deletion strains, locus YMR125W, strain sto1, hits give low values",0.958
same,normalized growth,"S. cerevisiae deletion strains, locus YMR129W, hits give low values",0.96
same,normalized growth,"S. cerevisiae deletion strains, locus YMR205C, strain PFK2, hits give low values",0.926
same,normalized growth,"S. cerevisiae deletion strains, locus YMR223W, strain ubp8, hits give low values",1.01
same,normalized growth,"S. cerevisiae deletion strains, locus YMR231W, strain pep5, hits give low values",0.972
same,normalized growth,"S. cerevisiae deletion strains, locus YMR263W, strain SAP30, hits give low values",0.947
same,normalized growth,"S. cerevisiae deletion strains, locus YMR307W, strain GAS1, hits give low values",1.08
same,normalized growth,"S. cerevisiae deletion strains, locus YNL067W, strain RPL9B, hits give low values",0.957
same,normalized growth,"S. cerevisiae deletion strains, locus YNL071W, strain lat1, hits give low values",0.961
same,normalized growth,"S. cerevisiae deletion strains, locus YNL128W, strain TEP1, hits give low values",0.927
same,normalized growth,"S. cerevisiae deletion strains, locus YNL153C, strain GIM3, hits give low values",0.951
same,normalized growth,"S. cerevisiae deletion strains, locus YNL183C, strain NPR1, hits give low values",0.947
same,normalized growth,"S. cerevisiae deletion strains, locus YNL209W, strain ssb2, hits give low values",0.986
same,normalized growth,"S. cerevisiae deletion strains, locus YNL233W, strain BNI4, hits give low values",0.942
same,normalized growth,"S. cerevisiae deletion strains, locus YNL248C, strain rpa49, hits give low values",0.952
same,normalized growth,"S. cerevisiae deletion strains, locus YNL250W, strain rad50, hits give low values",0.99
same,normalized growth,"S. cerevisiae deletion strains, locus YNL271C, strain bni1, hits give low values",0.991
same,normalized growth,"S. cerevisiae deletion strains, locus YNL298W, strain CLA4, hits give low values",0.984
same,normalized growth,"S. cerevisiae deletion strains, locus YNL307C, strain MCK1, hits give low values",0.948
same,normalized growth,"S. cerevisiae deletion strains, locus YNL322C, strain KRE1 (second series), hits give low values",0.989
same,normalized growth,"S. cerevisiae deletion strains, locus YNL322C, strain KRE1, hits give low values",0.965
same,normalized growth,"S. cerevisiae deletion strains, locus YNR049C, strain mso1, hits give low values",0.98
same,normalized growth,"S. cerevisiae deletion strains, locus YNR052C, strain pop2, hits give low values",0.98
same,normalized growth,"S. cerevisiae deletion strains, locus YOL006C, strain TOP1, hits give low values",0.867
same,normalized growth,"S. cerevisiae deletion strains, locus YOL012C, strain htz1",0.968
same,normalized growth,"S. cerevisiae deletion strains, locus YOL147C, strain pex11, hits give low values",0.987
same,normalized growth,"S. cerevisiae deletion strains, locus YOR001W, strain rrp6, hits give low values",0.95
same,normalized growth,"S. cerevisiae deletion strains, locus YOR061W, strain CKA2, hits give low values",0.944
same,normalized growth,"S. cerevisiae deletion strains, locus YOR069W, strain VPS5, hits give low values",0.977
same,normalized growth,"S. cerevisiae deletion strains, locus YOR070C, strain gyp1, hits give low values",0.968
same,normalized growth,"S. cerevisiae deletion strains, locus YOR080W, strain dia2, hits give low values",0.978
same,normalized growth,"S. cerevisiae deletion strains, locus YOR083W, strain WHI5, hits give low values",1.03
same,normalized growth,"S. cerevisiae deletion strains, locus YOR106W, strain vam3, hits give low values",0.982
same,normalized growth,"S. cerevisiae deletion strains, locus YOR136W, strain idh2, hits give low values",0.996
same,normalized growth,"S. cerevisiae deletion strains, locus YOR144C, strain elg1, hits give low values",0.97
same,normalized growth,"S. cerevisiae deletion strains, locus YOR184W, strain ser1, hits give low values",0.993
same,normalized growth,"S. cerevisiae deletion strains, locus YOR231W, strain MKK1, hits give low values",0.964
same,normalized growth,"S. cerevisiae deletion strains, locus YOR265W, strain rbl2, hits give low values",0.979
same,normalized growth,"S. cerevisiae deletion strains, locus YOR270C, strain vph1, hits give low values",0.909
same,normalized growth,"S. cerevisiae deletion strains, locus YOR290C, strain snf2, hits give low values",0.974
same,normalized growth,"S. cerevisiae deletion strains, locus YOR316C, strain cot1, hits give low values",0.977
same,normalized growth,"S. cerevisiae deletion strains, locus YPL051W, strain arl3, hits give low values",0.986
same,normalized growth,"S. cerevisiae deletion strains, locus YPL055C, strain LGE1, hits give low values",0.866
same,normalized growth,"S. cerevisiae deletion strains, locus YPL078C, strain atp4, hits give low values",0.97
same,normalized growth,"S. cerevisiae deletion strains, locus YPL106C, strain sse1, hits give low values",1.02
same,normalized growth,"S. cerevisiae deletion strains, locus YPL240C, strain hsp82, hits give low values",0.98
same,normalized growth,"S. cerevisiae deletion strains, locus YPL241C, strain CIN2, hits give low values",0.968
same,normalized growth,"S. cerevisiae deletion strains, locus YPL256C, strain CLN2, hits give low values",0.979
same,normalized growth,"S. cerevisiae deletion strains, locus YPR119W, strain clb2, hits give low values",0.985
same,normalized growth,"S. cerevisiae deletion strains, locus YPR141C, strain kar3, hits give low values",0.975
same,normalized growth,"S. cerevisiae deletion strains, locus YPR163C, strain tif3, hits give low values",0.973
same,normalized growth,"S. cerevisiae deletion strains, locus YPR167C, strain met16, hits give low values",0.971
same,normalized growth,"S. cerevisiae deletion strains, strain wtn01, hits give low values",0.94
same,normalized growth,"S. cerevisiae strains, strain wild type, hits give low values",0.967
